Source: PubChem BioAssay
C diff growth = C. difficile growth inhibitors, primary screen, HTS; Clostridium difficile clinical isolate growth, OD600, 24 h; stronger effect = lower value; growth activity, negative = inhibition, % at 16 µg/mL (by protocol); hit rate 0.25% among 86,000; AID 1259249, 2017;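 active = mean growth activity at or below -80% and every replicate also at or below -80%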;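 note: 0% = DMSO wells and -100% = levofloxacin 16 µg/mL wells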
Pf Dd2 inh = P. falciparum Dd2 growth inhibitors, primary screen, SYBR Green fluorescence, single dose replicates; 72 h; stronger effect = lower value; activity change, % at 10 µM; hit rate 2.3% among 94,000; AID 1159554, 2015; in the data active = activity change below about -80%
T cruzi growth-1 = T. cruzi intracellular proliferation inhibitors, primary screen, cell-based, beta-gal Tulahuen parasites, NIH3T3 host, luminescence | T. cruzi beta-gal in NIH3T3, GalScreen luminescence, 90 h | inhibition, % at 8.34 µM | hit rate 5.9% among 77,000 | AID 624255, 2012;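 active = mean inhibition above about 93%, with at least 55% of replicates each passing it, limit read from the data, passing the limit was not always enough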
T cruzi growth-2 = T. cruzi intracellular proliferation inhibitors, confirmation, cell-based, NIH3T3 host, beta-gal parasite, luminescence, cherry-pick; AID 651739, 2012; inhibition, % at 8.35 µM; hit rate 72% among 5,600; shares compounds with T cruzi growth-1; T. cruzi beta-gal in NIH3T3, GalScreen luminescence, 90 h;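 active = mean replicate inhibition above about 95% and at least 55% of replicates individually reaching it, limit read from the data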
T cruzi growth-3 = inhibitors of intracellular T. cruzi replication, confirmation, NIH3T3 host cells, beta-gal parasites, cherry-pick, set 2. AID 651740, 2012. inhibition, % at 2.09 µM. hit rate 21% among 5,600. shares compounds with T cruzi growth-1. T. cruzi beta-gal in NIH3T3, GalScreen luminescence, 90 h;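 active = mean inhibition above about 95%, with at least 55% of replicates also reaching it, limit read from the data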;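 note: plate controls were neutral control median for no effect and positive control median for full effect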
NIH3T3 tox = cytotoxicity in mouse NIH/3T3 fibroblasts, confirmation, cytotoxicity control for T. cruzi proliferation inhibitor project, cell-based, cherry-pick, single point; hit rate 14% among 5,600; shares compounds with T cruzi growth-1; cytotoxicity (signal decrease), % at 8.35 µM; NIH/3T3 viability, CellTiter-Glo ATP luminescence, 90 h; AID 651742, 2012;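 active = mean signal decrease across replicates above about 35% based on untreated-well scatter, with enough replicates individually passing, limit read from the data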;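 note: 0% = median of neutral control wells and 100% = median of positive control wells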
NIH3T3 tox 2 = NIH/3T3 fibroblast cytotoxicity, confirmation, cytotoxicity control, cell-based, cherry-pick, single point, set 2. NIH/3T3 viability, CellTiter-Glo ATP luminescence, 90 h. hit rate 56% among 5,600. inhibition, % at 24.9 µM. shares compounds with T cruzi growth-1;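 active = mean loss of cell viability signal at or above a set limit, and enough replicates individually reaching it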;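 note: 0% = median of neutral control wells and 100% = median of positive control wells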
Numbers without * were called inactive; ? = inconclusive; · = no result given; + = active, no number. This is a sample that favours compounds with a hit; in the whole collection about 6.8% have one here.

SMILES | C diff growth | Pf Dd2 inh | T cruzi growth-1 | T cruzi growth-2 | T cruzi growth-3 | NIH3T3 tox | NIH3T3 tox 2
OC[C@H]1[C@@H](c2ccc(-c3ccc(F)cc3)cc2)[C@@H]2CN(Cc3cccnc3)CCCCN12 | -0.8 | -58.9 | 99.2* | 99.3* | 33.8 | 29.5 | 104.8*
O=C(C[C@@H]1CC[C@H]2[C@@H](COC[C@@H](O)CN2S(=O)(=O)c2ccccc2)O1)Nc1ccc(-c2ccccc2)cc1 | · | -10.4 | 96.7* | 106.1* | 70.7 | 13.4 | 91.9*
COC(=O)[C@H]1[C@H](CO)[C@H]2Cn3c(ccc(-c4ccccc4OC)c3=O)[C@H]2N1CC1CCCC1 | -11.2 | · | + | 44.2 | -11.6 | -6.9 | 28.1*
O=C(NCCCN1CCOCC1)[C@H]1N[C@H]2c3ccc(C4=CCCCC4)c(=O)n3C[C@H]2[C@@H]1CO | -2.1 | 6.8 | ? | -18.9 | -15.0 | -9.3 | 0.3
CC(C)C#Cc1ccc2c(c1)O[C@@H](CN(C)CC1CCCC1)[C@H](C)CN([C@H](C)CO)S2(=O)=O | 5.6 | -47.5 | 92.0* | 104.5* | 98.1* | 54.8* | 104.5*
C[C@@H]1CN([C@@H](C)CO)S(=O)(=O)c2ccc(-c3ccncc3)cc2O[C@H]1CN(C)C | 1.9 | 10.7 | 98.2* | 97.1* | 14.7 | 1.9 | 19.4
C[C@@H]1CN([C@H](C)CO)C(=O)c2c(c3ccccc3n2C)-c2ccccc2CO[C@H]1CN(C)S(=O)(=O)c1ccccc1 | · | -75.0 | 72.2 | · | · | · | ·
O=C(NC1Cc2ccccc2C1)[C@@H]1[C@@H](CO)[C@@H]2Cn3c(ccc(C4=CCCC4)c3=O)[C@H]1N2 | 1.4 | · | 32.1 | · | · | · | ·
C[C@H]1CN([C@@H](C)CO)C(=O)c2cc(NS(=O)(=O)c3cccs3)ccc2O[C@H]1CN(C)Cc1ccc(-c2ccccc2)cc1 | 16.5 | 8.1 | ? | 85.1 | -6.6 | 7.3 | 54.7*
CC(C)NC(=O)N1CCCCN2[C@H](CO)[C@@H](c3ccc(C#Cc4ccccc4F)cc3)[C@H]2C1 | 41.2 | 6.8 | 112.4* | 100.0* | 85.5 | 19.5 | 103.5*
C[C@H]1CN([C@@H](C)CO)C(=O)c2cccc(NC(=O)c3ccncc3)c2O[C@@H]1CN(C)CC1CC1 | -1.5 | 6.6 | 67.8 | · | · | · | ·
O=C(Nc1ccccc1)N[C@@H]1CC[C@@H](CCNS(=O)(=O)c2cccc(F)c2)O[C@@H]1CO | -7.1 | -7.9 | 29.9 | · | · | · | ·
Cc1ccc(S(=O)(=O)N(C)C[C@H]2OCCCC[C@H](C)Oc3ccc(NC(=O)Nc4cccc5ccccc45)cc3C(=O)N([C@H](C)CO)C[C@H]2C)cc1 | 1.0 | -79.4 | · | · | · | · | ·
C[C@@H]1CN([C@@H](C)CO)C(=O)c2cccc(NC(=O)CCCCCC(=O)Nc3ccccc3N)c2O[C@H]1CN(C)S(C)(=O)=O | 0.3 | 17.4 | · | · | · | · | ·
C[C@H](CO)N1C[C@H](C)[C@@H](CN(C)C(=O)c2ccccc2)Oc2cc(/C=C/c3ccccc3)ccc2S1(=O)=O | -4.3 | -69.5 | ? | 103.9* | 59.4 | 6.1 | 42.6*
C/C=C/c1ccccc1[C@@H]1[C@H](C#N)N(C(=O)Cc2ccccn2)[C@H]1CO | -3.7 | -3.6 | · | · | · | · | ·
Cc1ccccc1S(=O)(=O)N(C)C[C@@H]1OCc2ccccc2-c2ccccc2C(=O)N([C@H](C)CO)C[C@@H]1C | 5.7 | -38.7 | ? | 82.8 | 15.6 | -8.9 | 16.4
COc1ccccc1-c1ccc2c(c1)[C@H]1[C@H](CCN1S(=O)(=O)c1cn(C)cn1)[C@H](CO)N2 | 10.5 | -10.3 | 37.1 | · | · | · | ·
Cc1cc(C(=O)Nc2cccc3c2O[C@H](CN(C)C)[C@@H](C)CN([C@@H](C)CO)C3=O)n(C)n1 | -1.0 | 10.2 | 101.4* | 10.2 | 24.1 | -1.1 | 4.6
C[C@H](CO)N1C[C@H](C)[C@@H](CN(C)C(=O)Cc2ccncc2)Oc2cc(C3=CCCC3)ccc2S1(=O)=O | 5.7 | -20.2 | 96.0* | 88.3 | 44.1 | -8.0 | 13.2
C[C@@H]1CN([C@@H](C)CO)C(=O)c2cc(/C=C/c3ccccc3)cnc2O[C@@H]1CN(C)Cc1ccncc1 | 7.6 | -25.9 | 67.7 | · | · | · | ·
CCc1cnc(N2[C@@H](C#N)[C@@H](c3ccc(C#Cc4ccccc4F)cc3)[C@@H]2CO)s1 | 3.7 | -23.6 | 99.7* | 89.9 | 109.3* | -17.5 | 62.3*
COCCN(C[C@H]1N[C@H](CO)[C@H]1c1ccc(-c2cccc(F)c2)cc1)C(C)=O | -3.5 | 7.2 | -51.9 | · | · | · | ·
C[C@H](CO)N1C[C@H](C)[C@H](CN(C)S(=O)(=O)c2ccc(Cl)cc2)Oc2ccc(NC(=O)CCCCCC(=O)Nc3ccccc3N)cc2C1=O | -22.1 | -74.4 | · | · | · | · | ·
C[C@H]1CN([C@@H](C)CO)C(=O)Cc2cc(NC(=O)Nc3cccc4ccccc34)ccc2O[C@H]1CN(C)S(=O)(=O)c1ccccc1 | 1.9 | -34.8 | 54.1 | · | · | · | ·
SMILES | C diff growth | Pf Dd2 inh | T cruzi growth-1 | T cruzi growth-2 | T cruzi growth-3 | NIH3T3 tox | NIH3T3 tox 2
Cc1ccc(S(=O)(=O)N(C)C[C@H]2Oc3ccc(NC(=O)C4CC4)cc3C(=O)N([C@H](C)CO)C[C@@H]2C)cc1 | 0.2 | -27.7 | 19.1 | · | · | · | ·
C[C@H]1CN([C@@H](C)CO)C(=O)c2cc(C#Cc3ccccc3F)cnc2O[C@@H]1CN(C)S(=O)(=O)c1ccccc1 | -11.9 | -73.2 | 128.0* | 110.2* | 78.0 | 60.5* | 47.2*
C[C@@H]1CN([C@@H](C)CO)C(=O)Cc2cc(NC(=O)Cc3ccccc3)ccc2O[C@H]1CN(C)Cc1ccc(C(F)(F)F)cc1 | 12.7 | -29.2 | 93.7 | · | · | · | ·
O=C(C[C@@H]1C[C@H]2c3cc(NC(=O)c4cccnc4)ccc3O[C@H]2[C@@H](CO)O1)NCCc1ccccc1 | -3.9 | 12.4 | -24.1 | · | · | · | ·
COc1ccc2c3c(n(C)c2c1)[C@H](CO)N(C(=O)NC(C)C)CC31CN(CC2CCOCC2)C1 | -9.1 | 12.1 | · | · | · | · | ·
COc1ccc2c3c([nH]c2c1)[C@@H](CO)N(C(=O)C1CCCCC1)CC31CN(C(=O)c2ccncc2)C1 | 0.4 | -63.2 | · | · | · | · | ·
